Most compounds without a hit are left out; they make up all but 12% or so of the library.
USP10 inh: inhibitors of human USP10 deubiquitinase | Ubiquitin carboxyl-terminal hydrolase 10 (Homo sapiens), Q14694 | purified USP10, Ub-rhodamine fluorescence, 60 min | inhibition, % at 20 µM | 47,000 compounds, 1.1% hits | AID 1645856, 2021
USP7 block: inhibitors of human USP7 deubiquitinase. 47,000 compounds, 0.3% hits. AID 1645854, 2021. inhibition, % at 20 µM. Ubiquitin carboxyl-terminal hydrolase 7 (Homo sapiens), Q93009. purified USP7, Ub-rhodamine cleavage fluorescence
USP8 block: inhibitors of human USP8 deubiquitinase; Ubiquitin carboxyl-terminal hydrolase 8 (Homo sapiens), P40818; 47,000 compounds, 4.2% hits; purified USP8, Ub-rhodamine cleavage fluorescence, 30 min; inhibition, % at 20 µM
USP30 inh: inhibitors of human USP30 deubiquitinase. 47,000 compounds, 5.3% hits. Ubiquitin carboxyl-terminal hydrolase 30 (Homo sapiens), Q70CQ3. purified USP30, Ub-rhodamine cleavage fluorescence. inhibition, % at 25 µM. AID 1645860, 2021
UCHL1 inh: inhibitors of human UCHL1 deubiquitinase. Ubiquitin carboxyl-terminal hydrolase isozyme L1 (Homo sapiens), P09936. purified UCHL1, Ub-rhodamine cleavage fluorescence. inhibition, % at 20 µM. 47,000 compounds, 0.2% hits. AID 1645859, 2021
Target sequence (P09936 whole entry, looked up): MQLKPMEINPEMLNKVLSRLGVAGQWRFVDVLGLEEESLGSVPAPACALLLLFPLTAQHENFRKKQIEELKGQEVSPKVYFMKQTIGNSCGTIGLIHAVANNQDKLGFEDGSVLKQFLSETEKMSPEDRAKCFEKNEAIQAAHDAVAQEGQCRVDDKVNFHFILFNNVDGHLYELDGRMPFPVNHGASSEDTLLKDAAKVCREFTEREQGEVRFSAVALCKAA
USP17 inh: inhibitors of human USP17 deubiquitinase. Ubiquitin carboxyl-terminal hydrolase 17-like protein 5 (Homo sapiens), A8MUK1. purified USP17, Ub-rhodamine cleavage fluorescence, 3 h. inhibition, % at 50 µM. 47,000 compounds, 6.5% hits. AID 1645855, 2021
An asterisk follows results filed as active; . = not tested or not shown. No stated cut-off is given here; in the data, active means inhibition above about 30%; inactive means the rest.

SMILES	USP10 inh	USP7 block	USP8 block	USP30 inh	UCHL1 inh	USP17 inh
CCc1ccc(-c2nc(SCC(=O)Nc3ccc4[nH]c(=O)[nH]c4c3)n[nH]2)cc1	8	2	4	58*	-2	37*
O=C(C1CCN(S(=O)(=O)c2ccc(Cl)cc2)CC1)N1CCOCC1	-2	1	-11	-4	-3	-11
COc1noc(C2CCN(C(=O)c3cnc4ccccc4n3)CC2)c1C	-1	1	-1	10	2	1
COc1c(Br)cc(Br)cc1CNCC(O)CN1CCOCC1 (centres undefined)	-3	-6	-58	2	0	-12
O=C(CCc1nc(-c2cnccn2)no1)N1CCc2ccccc2C1	4	2	57*	0	-1	22
COc1ccc(CC(C#N)(C(=O)NC2CCCCC2)c2nc3ccccc3[nH]2)cc1 (centres undefined)	-5	-12	70*	-34	-2	0
Cc1cccc(N2CC(c3nc(C)no3)CC2=O)c1 (centres undefined)	3	1	5	9	3	5
COc1ccc(C(=O)CSc2ccc3nnc(-c4cccnc4)n3n2)cc1	-3	0	4	-19	-1	-7
CCC(C(=O)Nc1c2c(nn1-c1ccc(Cl)cc1)CS(=O)(=O)C2)c1ccccc1 (centres undefined)	14	-24	6	12	0	38*
Cc1cccc(O)c1C(=O)OC(C)c1cccc2nc3c(C(=O)O)cc4c(c3nc12)C(C)c1cccc2c1N4c1cccc(C(=O)O)c1N2 (centres undefined)	99*	100*	95*	101*	95*	100*
COCCn1ccc2nc(C)c(C(=O)NCc3ccc4c(c3)OCO4)cc2c1=O	-2	4	4	-7	1	1
O=S(=O)(NCc1cnn2ccccc12)c1cccc(C(F)(F)F)c1	1	4	18	15	3	14
O=C(CSCc1ccccc1F)NCc1ccc(F)cc1	0	-29	-6	-4	-3	-7
COc1cccc(C(=O)N2CCN(c3ncnc4c3nnn4Cc3ccccc3)CC2)c1	4	-6	12	35*	3	19
O=C(NCc1ccccc1Cl)c1nc(-c2ccc3[nH]ccc3c2)no1	0	-3	19	47*	2	49*
O=c1[nH]c2ccccc2cc1CN(c1ccccc1)S(=O)(=O)c1ccc(Cl)cc1	1	1	4	-1	1	48*
CCn1c(=O)c2ccccc2n(Cc2nc(-c3cccc(OC)c3)no2)c1=O	-4	5	4	-39	2	5
CC(C)NC(=O)N1CC(=O)N2CC[C@@H](CC(=O)N3CCOCC3)[C@@H](CCCOc3ccccc3C1)C2	0	-2	5	100*	4	75*
COc1ccc(C)cc1NC(=O)C1CC(=O)Nc2nc(SCc3ccccc3)nn21 (centres undefined)	34*	6	26	-6	3	53*
Cc1ccc(C)c(NC(=O)c2cc(-c3cccnc3)n[nH]2)c1	4	-1	-14	-12	-2	.
COc1ccc(NC(=O)NC(COC(=O)Nc2ccc(OC)cc2)c2ccccc2)cc1 (centres undefined)	15	7	25	95*	3	60*
O=C(c1cscn1)N1CCC2(CC1)CC1(CO2)Nc2ccccc2-n2cccc21 (centres undefined)	5	-4	94*	-68	-2	71*
COc1cc(OC)nc(N2CCC(C(=O)O)CC2)n1	-3	-4	-1	-4	-4	-2
O=C(Nc1ccc(F)cc1)c1cccc(-c2nc(-c3ccccc3)no2)c1	4	1	7	-6	-1	5
CC(C)CC(=O)N1CCC(c2nc3c(nnn3Cc3cccc(F)c3)c(=O)[nH]2)CC1	-3	-37	-8	-6	-3	-1
COc1cc(C2CCN(C(=O)c3ccc(C(F)(F)F)cc3)CC2)on1	1	0	1	0	0	-2
Cc1c(C(=O)NCc2ccc(Cl)cc2)sc2ncnc(N3CCCC3)c12	9	-4	14	43*	5	18

Compound activity from PubChem.
